# Bioassay records as filed in PubChem.
# Shown are actives, neighbours in structure and some others; about 14% of the full set was active somewhere.
# Cycloheximide cs: counter-screen hit for Shiga toxin inhibitors, cycloheximide | 300,000 compounds, 12% hits | max response, % | cell reporter, cycloheximide protein synthesis inhibition counterscreen; in the data active = max response mostly above about 13%, no sharp cut-off; inactive = mostly below about 14%; also: read at 38.3 µM for the half of the compounds with a filed dose; 0% is about no effect
# Shiga inhibitor: blocks Shiga toxin action in Vero cells | Vero cells, Shiga toxin protein synthesis inhibition reporter | inhibition, % at 38.7 µM | 290,000 compounds, 9.2% hits | AID 2315; in the data active = inhibition mostly above about 28%, no sharp cut-off; inactive = mostly below about 43%; also: 0% is about no effect
# Giardia FBPA inh-1: blocks Giardia fructose-bisphosphate aldolase activity | A8B2U2 | purified Giardia FBPA | Potency, µM (top dose mostly 59.6 µM), for inactives: top-dose activity, negative = inhibition, hits mostly inhibitors | 290,000 compounds, 0.71% hits | AID 2451; also: potency is read from the fitted curve at half-maximal effect; % is scaled to controls: 0 for no effect and ±100 for the full control effect; nearly all actives have a fitted effect of over 55% in size
#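 40 nM FBPA preincubated 10 min at RT with compound (up to 57.5 uM final), then substrate plus GAPDH/TPI/NAD/arsenate coupling and diaphorase/resazurin added. Fluorescence read after 20 min at RT, 525/598 nm.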
# LmPK inhibitor: inhibitors of Leishmania mexicana pyruvate kinase; 290,000 compounds, 0.37% hits; Potency, µM (doses to about 57.5 µM), for inactives: top-dose activity change, negative = inhibition, most hits filed as inhibitors; Q27686; purified LmPK, Kinase-Glo ATP luminescence, 1 h; also: potency is read from the fitted curve at half-maximal effect; % is scaled to controls: 0 for no effect and ±100 for the full control effect
#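 Purified LmPK (0.1 nM) with 0.5 mM PEP and 0.1 mM ADP in imidazole buffer pH 7.2 with MgCl2/KCl, 1 h at room temperature. ATP formed was read by luciferase luminescence and normalized to no-enzyme and uninhibited controls.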
# NS1 inh: inhibitors of influenza NS1 protein function; AID 2326; Potency, µM (series often up to 46.1 µM), for the others: top-dose activity, positive = more growth; 270,000 compounds, 0.4% hits; calls by dose curve; also: potency is read from the fitted curve at half-maximal effect; actives are rising curves; nearly all actives have a fitted effect of over 50% in size
#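 S. cerevisiae expressing influenza A NS1, grown in glucose, washed, then diluted 1:100 into pH 6.0 -URA galactose medium with 23 nl compound. Growth recovery read as OD600; NS1-free strain serves as control.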
# Giardia growth: blocks growth of Giardia lamblia trophozoites | shares compounds with Giardia FBPA inh-1 | Giardia lamblia trophozoite growth inhibition | Potency, µM (doses to about 57.5 µM), inactives show at the top dose activity change, negative = inhibition, hits mostly inhibitors | 1,500 compounds, 5% hits | AID 2785;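 also: potency is read from the fitted curve at half-maximal effect; trophozoites exposed to compound for 48 h at 37 °C; % is scaled to controls: 0 for no effect and ±100 for the full control effect; nearly all actives have a fitted effect of over 70% in size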
# Mammalian tox: mammalian cytotoxicity of Giardia aldolase inhibitor hits | shares compounds with Giardia FBPA inh-1 | Potency, µM (highest dose often 57.5 µM), for inactives: top-dose viability change, negative = toxicity, usual class: inhibitors | 1,500 compounds, 4% hits | AID 2786 | mammalian cell viability counter-screen, qHTS;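 also: Chinese hamster ovary cells used as mammalian cytotoxicity surrogate; viability measured as cellular ATP by luminescence; potency is read from the fitted curve at half-maximal effect; compound exposure lasted 48 h before reading; % is scaled to controls: 0 for no effect and ±100 for the full control effect; nearly all actives have a fitted effect of over 60% in size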
# Giardia FBPA inh-2: confirmation of Giardia fructose-bisphosphate aldolase inhibitors; shares compounds with Giardia FBPA inh-1; purified Giardia aldolase enzyme activity, qHTS; Potency, µM (doses to about 57.5 µM), for the others: at the top dose activity change, negative = inhibition, usual class: inhibitors; 1,500 compounds, 5% hits; also: potency is read from the fitted curve at half-maximal effect; % is scaled to controls: 0 for no effect and ±100 for the full control effect; nearly all actives have a fitted effect of over 45% in size
# Rabbit aldolase: rabbit FBP aldolase inhibition by Giardia aldolase hits | AID 2794 | Potency, µM (series often up to 57.5 µM), without a hit: at the highest dose activity, negative = inhibition, hits mostly inhibitors | Rabbit muscle FBPA enzyme inhibition, selectivity counter-screen | shares compounds with Giardia FBPA inh-1 | 1,500 compounds, 4% hits; also: potency is read from the fitted curve at half-maximal effect; % is scaled to controls: 0 for no effect and ±100 for the full control effect; nearly all actives have a fitted effect of over 60% in size
# Target sequence (P00883 whole entry, looked up): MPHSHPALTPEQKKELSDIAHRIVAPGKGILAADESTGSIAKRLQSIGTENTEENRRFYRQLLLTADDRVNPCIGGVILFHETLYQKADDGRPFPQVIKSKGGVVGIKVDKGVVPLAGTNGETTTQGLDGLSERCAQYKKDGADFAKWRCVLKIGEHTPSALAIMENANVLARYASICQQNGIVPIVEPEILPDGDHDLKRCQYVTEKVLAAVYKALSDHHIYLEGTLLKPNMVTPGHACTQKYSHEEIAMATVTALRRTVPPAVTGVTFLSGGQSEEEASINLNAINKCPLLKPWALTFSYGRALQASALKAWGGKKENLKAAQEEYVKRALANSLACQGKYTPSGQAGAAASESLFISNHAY
# GAPDH counter: counter-screen for Giardia aldolase inhibitors: GAPDH coupling enzyme. shares compounds with Giardia FBPA inh-1. GAPDH coupling enzyme counterscreen, biochemical, qHTS. Potency, µM (series often up to 57.5 µM), inactives show at the top dose activity change, negative = inhibition, usual class: inhibitors. 1,500 compounds, 6% hits; also: potency is read from the fitted curve at half-maximal effect; % is scaled to controls: 0 for no effect and ±100 for the full control effect; nearly all actives have a fitted effect of over 55% in size
# * = called active by the depositor; ? = inconclusive; · = not tested or not shown; [ ] = another dose, or the depositor's remark. Unless noted, calls follow the shape of the dose curve; as a rule, active = well fitted curve in the direction sought with a large enough effect; inconclusive = small, poorly fitted or top-dose-only effect, or another doubt; inactive = no such curve, though single readings can be large; an effect the other way counts as inactive or inconclusive.
SMILES,Cycloheximide cs,Shiga inhibitor,Giardia FBPA inh-1,LmPK inhibitor,NS1 inh,Giardia growth,Mammalian tox,Giardia FBPA inh-2,Rabbit aldolase,GAPDH counter
CCC(C)NC(=O)CSc1ccc(NC(C)=O)cc1 (centres undefined),-5,-2,1%,0%,-2%,·,·,·,·,·
O=C1C=C(O)c2cccc(O)c2C1=O,5,5,5.6µM*,-2%,6%,3%[10.4 µM],19%,?,-21%,?
OCCN(CCO)c1ccc2ccccc2c1,-11,-6,16µM*,0%,-3%,-17%[10.4 µM],-18%,4µM*,?,-26%
O=[N+]([O-])c1ccc(S(=O)(=O)N2CCN(Cc3ccco3)CC2)cc1,0,-6,·,1%,-8%,·,·,-5%,-8%,5%
COc1ccc(C2C=C(c3ccc(C)cc3)Nc3ncnn32)cc1 (centres undefined),14,18,-20%,1%,-141%,·,·,·,·,·
CN(C1=C(NC(=O)c2ccccc2)C(=O)c2ccccc2C1=O)C1CCS(=O)(=O)C1 (centres undefined),39*,75*,0.63µM*,-8%,8%,25µM*,40µM*,?,?,6.3µM*
CCOC(=O)[C@@H]1[C@H]2COc3ccc(Br)cc3[C@H]2N2C(=O)N(c3cccc(Cl)c3)C(=O)[C@]12C,-3,6,3%,1%,-22%,·,·,·,·,·
O=C(NC1CCCCCC1)C(=S)NC1CCCCC1,10,18,18µM*,4%,5%,?,7%,-8%,1%,3%
O=C(CNCc1ccco1)Nc1ccc(N2CCCCCC2)cc1,30*,35,18µM*,13%,8%,?,-8%,-11%,-15%,-12%
CCOC(=O)c1cc2sccc2n1Cc1ccccc1,-1,6,4%,-12%,-11%,·,·,·,·,·
NC(=S)NN=C1C2CC3CC(C2)CC1C3,11,1,18µM*,5%,·,11%,6%,-2%,15%,6%
CC(C)Cc1nnc(NC(=O)CCC(=O)NC2CCCC2)s1,5,11,·,6%,2%,·,·,·,·,·
CCn1c(CSc2nnc(-c3cccnc3)n2-c2ccccc2C)nc2cc(C(=O)O)ccc21,-2,11,7.9µM*,1%,?,39%,10%,?,-20%,-18%
C/C(=N/Nc1nc(C)c(C)s1)c1cccc([N+](=O)[O-])c1,30*,30*,32µM*,-4%,10%,4%[10.4 µM],-11%,-4%,6%,-11%
CN(C)CCNC(C(=O)Nc1cccc(C(F)(F)F)c1)c1ccccc1 (centres undefined),-3,-3,18µM*,0%,2%,-8%,-8%,1%,1%,6%
C[N+]1(C)C[C@@H](O)C[C@@H]1C(=O)[O-],·,·,-2%[21.7 µM],·,·,·,·,·,·,·
CC(SCc1cn2cc(Cl)ccc2n1)C(=O)O (centres undefined),-3,-6,?,2%,3%,·,·,·,·,·
CCCc1cc(C(=O)NCCc2ccc(OC)c(OC)c2)no1,10,-2,-2%,8%,-51%,·,·,·,·,·
CC1c2cc3c(cc2CCN1C(=O)c1cccc(Cl)c1)OCCCO3 (centres undefined),11,14,·,-9%,-26%,·,·,·,·,·
O=C(Cn1cc(C(F)(F)F)cc(Cl)c1=O)NCc1ccc(Cl)cc1,11,22,1%,-3%,17%,·,·,·,·,·
COCC(C)n1c(SCc2ccc(C(=O)OC)cc2)nc2ccccc2c1=O (centres undefined),1,-6,-4%,7%,-56%,·,·,·,·,·
COc1ccc(NC(=S)NC(=O)c2cccnc2)cc1,12,13,7.9µM*,0%,-3%,22µM*,5%,6%,4%,4%
